Source: PubChem BioAssay (NCATS)
Values without a mark were called inactive. Records with an inconclusive call do not appear. Entries that show only a call come without a potency. Calls of active or inactive are those of the source. Unless noted, calls come from the whole dose curve; as a rule, active = well fitted curve in the direction sought with a large enough effect; inconclusive = small, poorly fitted or top-dose-only effect, or another doubt; inactive = no such curve, though single readings can be large; an effect the other way counts as inactive or inconclusive. Peptide text beside a SMILES is read from it.

Experiments:
[1] = S16 Schwann cell viability assay (CellTiter-Glo assay) (AID 624031);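 note: cellular ATP luminescence as a viability measure; nearly all actives have a fitted effect of over 70% in size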
Procedure, shortened: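 Native S16 Schwann cells (rat), serum-containing medium, overnight attachment then 24 h drug exposure at 37 °C/5% CO2. CellTiter-Glo ATP signal; normalized to cell-free and vehicle wells.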

ATS189 = assay: qHTS profiling for inhibitors of Plasmodium falciparum proliferation (AID 504749); note: nearly all actives have a fitted effect of over 60% in size; note: potency is the fitted concentration of half-maximal effect; settings: P. falciparum in erythrocytes, SYBR Green DNA, 72 h; series mostly up to 12.8 µM
Procedure, shortened: (§1)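 SYBR Green fluorescence (ex 485 nm, em 535 nm) reports parasite DNA after 72 h compound exposure of infected red cells at 0.3% parasitemia, 2.5% hematocrit; signal normalized to 0.29 uM artemisinin and vehicle wells.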

ATS95 = assay: as above; settings: P. falciparum in erythrocytes, SYBR Green DNA, 72 h; series mostly up to 12.8 µM
Procedure, shortened: as §1

CP194 = assay: as above; settings: P. falciparum in erythrocytes, SYBR Green DNA, 72 h; series mostly up to 12.8 µM
Procedure, shortened: as §1

CP201 = assay: as above; settings: P. falciparum in erythrocytes, SYBR Green DNA, 72 h; series mostly up to 12.8 µM
Procedure, shortened: as §1

CP237 = assay: as above; settings: P. falciparum in erythrocytes, SYBR Green DNA, 72 h; series mostly up to 12.8 µM
Procedure, shortened: as §1

CP250 = assay: as above; settings: P. falciparum in erythrocytes, SYBR Green DNA, 72 h; series mostly up to 12.8 µM
Procedure, shortened: as §1

CP260 = assay: as above; settings: P. falciparum in erythrocytes, SYBR Green DNA, 72 h; series mostly up to 12.8 µM
Procedure, shortened: as §1

CP266 = assay: as above; settings: P. falciparum in erythrocytes, SYBR Green DNA, 72 h; series mostly up to 12.8 µM
Procedure, shortened: as §1

CP286 = assay: as above; settings: P. falciparum in erythrocytes, SYBR Green DNA, 72 h; series mostly up to 12.8 µM
Procedure, shortened: as §1

CP315 = assay: as above; settings: P. falciparum in erythrocytes, SYBR Green DNA, 72 h; series mostly up to 12.8 µM
Procedure, shortened: as §1

DIV17 = assay: as above; settings: P. falciparum in erythrocytes, SYBR Green DNA, 72 h; series mostly up to 12.8 µM
Procedure, shortened: as §1

GB4 = assay: as above; settings: P. falciparum in erythrocytes, SYBR Green DNA, 72 h; series mostly up to 12.8 µM
Procedure, shortened: as §1

HB3 = assay: as above; settings: P. falciparum in erythrocytes, SYBR Green DNA, 72 h; series mostly up to 12.8 µM
Procedure, shortened: as §1

P93_24 = assay: as above; settings: P. falciparum in erythrocytes, SYBR Green DNA, 72 h; series mostly up to 12.8 µM
Procedure, shortened: as §1

P94_40 = assay: as above; settings: P. falciparum in erythrocytes, SYBR Green DNA, 72 h; series mostly up to 12.8 µM
Procedure, shortened: as §1

PAD = assay: as above; settings: P. falciparum in erythrocytes, SYBR Green DNA, 72 h; series mostly up to 12.8 µM
Procedure, shortened: as §1

TAB109 = assay: as above; settings: P. falciparum in erythrocytes, SYBR Green DNA, 72 h; series mostly up to 12.8 µM
Procedure, shortened: as §1

TAB165 = assay: as above; settings: P. falciparum in erythrocytes, SYBR Green DNA, 72 h; series mostly up to 12.8 µM
Procedure, shortened: as §1

[2] = target: Glucocorticoid receptor (Homo sapiens) (UniProt P04150); assay: GR-GFP Redistribution (AID 450;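 active = compounds whose dose series gives a full or clear partial fitted curve of increased nuclear translocation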; note: potency is the fitted concentration of half-maximal effect); settings: U2OS GR-GFP nuclear translocation, laser cytometry, 2 h
Chain of Glucocorticoid receptor (Homo sapiens) (P04150 whole entry, looked up): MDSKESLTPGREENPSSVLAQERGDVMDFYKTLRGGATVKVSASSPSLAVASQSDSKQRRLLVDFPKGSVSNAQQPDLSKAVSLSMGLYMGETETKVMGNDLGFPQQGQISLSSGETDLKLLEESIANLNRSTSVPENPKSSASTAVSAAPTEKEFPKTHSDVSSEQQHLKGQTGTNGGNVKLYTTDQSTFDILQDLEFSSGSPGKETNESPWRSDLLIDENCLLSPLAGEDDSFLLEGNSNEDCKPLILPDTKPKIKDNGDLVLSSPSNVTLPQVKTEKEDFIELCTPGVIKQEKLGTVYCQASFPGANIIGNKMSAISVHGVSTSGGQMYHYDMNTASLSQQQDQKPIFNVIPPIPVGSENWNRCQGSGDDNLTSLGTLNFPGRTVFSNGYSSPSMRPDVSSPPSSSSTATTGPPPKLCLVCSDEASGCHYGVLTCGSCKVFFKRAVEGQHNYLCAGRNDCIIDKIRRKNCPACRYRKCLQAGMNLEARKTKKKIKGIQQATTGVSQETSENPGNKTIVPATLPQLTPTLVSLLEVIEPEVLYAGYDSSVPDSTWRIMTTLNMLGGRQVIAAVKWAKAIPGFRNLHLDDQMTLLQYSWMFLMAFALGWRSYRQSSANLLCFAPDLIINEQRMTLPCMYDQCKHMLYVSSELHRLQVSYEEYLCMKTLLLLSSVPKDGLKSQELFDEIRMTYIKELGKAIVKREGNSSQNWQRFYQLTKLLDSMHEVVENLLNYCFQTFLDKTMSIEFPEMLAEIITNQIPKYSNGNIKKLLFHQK

Row | SMILES | outcome [1] | Potency (ATS189) | Potency (ATS95) | Potency (CP194) | Potency (CP201) | Potency (CP237) | Potency (CP250) | Potency (CP260) | Potency (CP266) | Potency (CP286) | Potency (CP315) | Potency (DIV17) | Potency (GB4) | Potency (HB3) | Potency (P93_24) | Potency (P94_40) | Potency (PAD) | Potency (TAB109) | Potency (TAB165) | Potency [2] [µM]
1 | COC(=O)C(Cc1ccccc1)NC(=O)C(N)CC(=O)O (stereo not drawn) (H-Asp-Phe-OMe; configuration not given here) | inactive | inactive | inactive | inactive | inactive | inactive | inactive | inactive | inactive | inactive | inactive | inactive | inactive | inactive | inactive | inactive | inactive | inactive | inactive | –
2 | COC1C=CO[C@@]2(C)Oc3c(C)c(O)c4c(O)c(c5c(nc6cc(C)ccn65)c4c3C2=O)NC(=O)/C(C)=C\C=CC(C)C(O)[C@@H](C)C(O)C(C)[C@@H](OC(C)=O)C1C (some centres undefined) | inactive | 12.6 µM (active) | 10 µM (active) | 12 µM (active) | – | 8.91 µM (active) | – | 11.2 µM (active) | – | – | 7.57 µM (active) | 0.536 µM (active) | 3.79 µM (active) | 11.2 µM (active) | 3.98 µM (active) | 5.01 µM (active) | 3.16 µM (active) | 11.2 µM (active) | 2.24 µM (active) | –
3 | CC1(C)OC2CC(=O)OC[C@@]23C1CC(=O)[C@]1(C)C3CC[C@@]2(C)C(c3ccoc3)OC(=O)C3O[C@@]321 (some centres undefined) | inactive | inactive | inactive | inactive | inactive | inactive | inactive | inactive | inactive | inactive | inactive | inactive | inactive | inactive | inactive | inactive | inactive | inactive | inactive | –
4 | COc1ccc2cc(C(C)CO)ccc2c1 (centres undefined) | inactive | inactive | inactive | inactive | inactive | inactive | inactive | inactive | inactive | inactive | inactive | inactive | inactive | inactive | inactive | inactive | inactive | inactive | inactive | –
5 | CC(C)C1CCC(C(=O)NC(Cc2ccccc2)C(=O)O)CC1 (centres undefined) | inactive | inactive | inactive | inactive | inactive | inactive | – | inactive | – | inactive | inactive | inactive | inactive | inactive | inactive | – | inactive | inactive | inactive | –
6 | CC1CCC(C(C)C)C(=O)C1 (centres undefined) | inactive | inactive | inactive | inactive | inactive | inactive | inactive | inactive | inactive | inactive | inactive | inactive | inactive | inactive | inactive | inactive | inactive | inactive | inactive | –
7 | NC(C(=O)O)[C@@H]1CC(Cl)=NO1 (some centres undefined) | – | 2.82 µM (active) | 1 µM (active) | 3.38 µM (active) | 3.01 µM (active) | 1.26 µM (active) | 2.82 µM (active) | 0.891 µM (active) | 3.79 µM (active) | 0.794 µM (active) | 3.38 µM (active) | 3.38 µM (active) | 1.2 µM (active) | 1.78 µM (active) | 1 µM (active) | 1.12 µM (active) | 0.708 µM (active) | 1 µM (active) | 1 µM (active) | –
8 | COc1ccc(-c2cc(=O)c3c(O)cc(O)cc3o2)cc1 | – | – | – | – | – | – | – | – | – | – | – | – | – | – | – | – | – | – | – | > 20.6
9 | OCC1O[C@H](OC2C(CO)O[C@@](O)(CO)C2O)C(O)C(O)C1O (some centres undefined) | inactive | inactive | inactive | inactive | inactive | inactive | inactive | inactive | inactive | inactive | inactive | inactive | inactive | inactive | inactive | inactive | inactive | inactive | inactive | –
10 | C/C(=C\CNc1ncnc2nc[nH]c12)CO | – | – | – | – | – | – | – | – | – | – | – | – | – | – | – | – | – | – | – | > 46
11 | CC(C)=CCC[C@](C)(O)C1CC=C(C)CC1 (some centres undefined) | inactive | inactive | inactive | inactive | inactive | inactive | inactive | inactive | – | inactive | inactive | inactive | inactive | inactive | inactive | inactive | inactive | inactive | inactive | –
12 | C[C@@](N)(C(=O)O)c1cccc(CC(=O)O)c1 | – | – | – | – | – | – | – | – | – | – | – | – | – | – | – | – | – | – | – | > 46
13 | C/C1=C2N=C(/C=C3N=C(/C(C)=C4\[N-]C(C)(C5N=C1C(C)(CCC(=O)NCC(C)OP(=O)([O-])O[C@H]1C(O)C(n6cnc7cc(C)c(C)cc76)O[C@@H]1CO)C5CC(N)=O)C(C)(CC(N)=O)C4CCC(N)=O)C(C)(CC(N)=O)C\3CCC(N)=O)C(C)(C)C/2CCC(N)=O.[CH2-]C1OC(n2cnc3c(N)ncnc32)C(O)C1O.[Co] (some centres undefined) | inactive | inactive | inactive | inactive | inactive | inactive | inactive | inactive | inactive | inactive | inactive | inactive | inactive | inactive | inactive | inactive | inactive | inactive | inactive | –
